A number with no mark means an inactive call. Records with an inconclusive call do not appear. Calls of active or inactive are those of the source. Unless noted, calls come from the whole dose curve; as a rule, active = well fitted curve in the direction sought with a large enough effect in the repeat runs; inconclusive = weak or mixed curves; inactive = no such curve, though single readings can be large; an effect the other way counts as inactive or inconclusive.

The nature of test [1]: qHTS assay to identify small molecule antagonists of the glucocorticoid receptor (GR) signaling pathway - cell viability counter screen (AID 720693; note: nearly all actives have a fitted effect of over 55% in size). (In general: qHTS replaces the single test concentration by a dilution series.)
Test [2] in a line: qHTS assay for identifying genotoxic compounds that show differential cytotoxicity against isogenic chicken DT40 cell lines with known DNA damage response pathways - Rev3 mutant cell line (AID 743014). Note: nearly all actives have a fitted effect of over 55% in size. Note: potency is the fitted concentration of half-maximal effect.
The nature of test [3]: qHTS assay for identifying genotoxic compounds that show differential cytotoxicity against isogenic chicken DT40 cell lines with known DNA damage response pathways - Rad54/Ku70 mutant cell line (AID 743015). Note: nearly all actives have a fitted effect of over 60% in size. Note: potency is the fitted concentration of half-maximal effect.
A short description of test [4]: qHTS assay to identify small molecule antagonists of the thyroid receptor (TR) signaling pathway - cell viability counter screen (AID 743064). Note: nearly all actives have a fitted effect of over 50% in size. Note: potency is the fitted concentration of half-maximal effect. An outline of the steps:
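Same-well viability check: GH3.TRE-Luc cells stimulated with 1 nM T3 alongside test compound for 23.5 h, followed by CellTiter-Fluor fluorescence.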

Test [5] concerns thyroid hormone receptor (rat, GH3 cells). Kind of test: qHTS assay to identify small molecule agonists of the thyroid receptor (TR) signaling pathway (AID 743066; calls by dose curve; note: potency is the fitted concentration of half-maximal effect).
The nature of test [6]: qHTS assay to identify small molecule antagonists of the estrogen receptor alpha (ER-alpha) signaling pathway - cell viability counter screen (AID 743074; calls by dose curve; note: nearly all actives have a fitted effect of over 45% in size).
Test [7] deals with Estrogen receptor (Homo sapiens) (UniProt P03372). Nature of the test: qHTS assay to identify small molecule agonists of the estrogen receptor alpha (ER-alpha) signaling pathway (AID 743075; calls by dose curve; note: potency is the fitted concentration of half-maximal effect).
The target is the same in test [8]. Nature of the test: qHTS assay to identify small molecule agonists of the estrogen receptor alpha (ER-alpha) signaling pathway using the BG1 cell line (AID 743079). Note: nearly all actives have a fitted effect of over 20% in size. Note: potency is the fitted concentration of half-maximal effect. Conditions: BG1Luc4E2 cells, ERE-luciferase agonist, 22 h; activation: at 70.3 µM (top of the series).
Test [9] in a line: qHTS assay to identify small molecule antagonists of the estrogen receptor alpha (ER-alpha) signaling pathway using the BG1 cell line - cell viability counter screen (AID 743081).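 Note: compound given together with 17beta-estradiol as the ER stimulus; nearly all actives have a fitted effect of over 45% in size.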
Test [10] can be described thus: qHTS assay to identify small molecule antagonists of the androgen receptor (AR) signaling pathway - cell viability counter screen (AID 743033; note: nearly all actives have a fitted effect of over 45% in size).
Test [11] addresses Androgen receptor (Homo sapiens) (UniProt P10275). Kind of test: qHTS assay to identify small molecule agonists of the androgen receptor (AR) signaling pathway (AID 743036; active = well fitted activation curve with a large enough effect in the signal ratio in the repeat runs, with a control signal flat, not every such curve was filed as active; the % refers to the signal ratio). In outline:
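Agonist activity was scored by beta-lactamase reporter fluorescence in stably transfected HEK293 cells exposed to compounds for 16 h at 37C and 5% CO2. Substrate loading took 2 h at room temperature.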

Test [12] shares this target. Nature of the test: qHTS assay to identify small molecule agonists of the androgen receptor (AR) signaling pathway using the MDA cell line (AID 743040; note: nearly all actives have a fitted effect of over 20% in size). An outline of the steps:
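Stable MMTV-luciferase reporter in MDA-kb2 cells; note the promoter carries GR as well as AR response elements. 16 h compound treatment, 37C, 0% CO2; ONE-Glo luminescence endpoint.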

Test [13] in a line: qHTS assay to identify small molecule antagonists of the androgen receptor (AR) signaling pathway using the MDA cell line - cell viability counter screen (AID 743041; note: nearly all actives have a fitted effect of over 45% in size). In outline: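 Using the breast carcinoma line MDA-kb2 AR-luc, test chemicals were co-incubated with R1881 for 16 h; CellTiter-Fluor reagent, added at 15.5 h, provided a fluorescence measure of live cells.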
Test [14] concerns the target Androgen receptor (Homo sapiens) (UniProt P10275). Nature of the test: qHTS assay to identify small molecule antagonists of the androgen receptor (AR) signaling pathway using the MDA cell line (AID 743042; note: nearly all actives have a fitted effect of over 55% in size). In outline:
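Antagonist mode: compounds plus R1881 agonist added to MDA-kb2 AR-luc cells, incubated 16 h at 37C. Luciferase reporter luminescence quantified, with multiplexed CellTiter-Fluor readout for cell viability.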

Test [15] is described as follows: qHTS assay to identify small molecule antagonists of the thyroid receptor (TR) signaling pathway (AID 743065). Note: nearly all actives have a fitted effect of over 55% in size. Note: potency is the fitted concentration of half-maximal effect. An outline of the steps:
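Antagonism measured as loss of luciferase signal in GH3 cells stably carrying a TRE-luciferase reporter, co-treated with compound and T3 (1 nM final) for 23.5 h at 37 C. Viability was read in the same well by CellTiter-Fluor.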

The next test concerns the target Aromatase (Homo sapiens) (UniProt P11511). Kind of test: qHTS assay to identify aromatase inhibitors (AID 743083). Note: nearly all actives have a fitted effect of over 55% in size. Note: potency is the fitted concentration of half-maximal effect.
For test [16], the target named is Estrogen receptor (Homo sapiens) (UniProt P03372). Nature of the test: qHTS assay to identify small molecule antagonists of the estrogen receptor alpha (ER-alpha) signaling pathway (AID 743069; active = well fitted curve in the direction sought with a large enough effect in the signal ratio in the repeat runs, not every such curve was filed as active; the % refers to the signal ratio). An outline of the steps: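 Fluorescence intensity from a beta-lactamase FRET substrate served as the read-out. Cells: HEK293 with stably integrated ER-alpha-UAS-bla reporter. Agonist 17beta-estradiol was co-added with compounds; incubation 18 hr at 37C, substrate 2 hr at room temperature.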

A short description of test [17]: qHTS assay to identify small molecule antagonists of the estrogen receptor alpha (ER-alpha) signaling pathway using the BG1 cell line (AID 743080; calls by dose curve;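 note: BG1 cells stimulated with 17beta-estradiol alongside compound; nearly all actives have a fitted effect of over 25% in size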; note: potency is the fitted concentration of half-maximal effect). In outline:
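Quantitative HTS on the Tox21 10K library: BG1 cells with endogenous ER-alpha and ERE-luciferase reporter, 17beta-estradiol stimulation, 21.5 h compound exposure, luminescence endpoint with parallel fluorescence cytotoxicity counter-read.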

Test [18] in a line: qHTS assay for identifying genotoxic compounds that show differential cytotoxicity against isogenic chicken DT40 cell lines with known DNA damage response pathways - wild type cell line (AID 743012). Note: nearly all actives have a fitted effect of over 60% in size. Note: potency is the fitted concentration of half-maximal effect. In outline:
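Cytotoxicity in repair-proficient parental chicken DT40 cells serves as the comparator for Rad54/Ku70- and Rev3-deficient lines. Cells were exposed to compounds for 40 h at 37 C/5% CO2, and ATP-based luminescence (CellTiter-Glo) measured viability.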

Test [19] addresses Androgen receptor (Homo sapiens) (UniProt P10275). Kind of test: qHTS assay to identify small molecule antagonists of the androgen receptor (AR) signaling pathway (AID 743035; active = well fitted inhibition curve with a large enough effect in the signal ratio in the repeat runs, not every such curve was filed as active; the % refers to the signal ratio). In outline:
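Steps: seed AR-UAS-bla GripTite HEK293 cells, incubate 4 h at 37C; pin in test compound, then add agonist R1881; incubate 16 h at 37C; add LiveBLAzer B/G FRET substrate, 2 h at room temperature; read fluorescence.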
% is set by controls: 0 for no effect and ±100 for the full control effect.

Aromatase (Homo sapiens), sequence (P11511 whole entry, looked up): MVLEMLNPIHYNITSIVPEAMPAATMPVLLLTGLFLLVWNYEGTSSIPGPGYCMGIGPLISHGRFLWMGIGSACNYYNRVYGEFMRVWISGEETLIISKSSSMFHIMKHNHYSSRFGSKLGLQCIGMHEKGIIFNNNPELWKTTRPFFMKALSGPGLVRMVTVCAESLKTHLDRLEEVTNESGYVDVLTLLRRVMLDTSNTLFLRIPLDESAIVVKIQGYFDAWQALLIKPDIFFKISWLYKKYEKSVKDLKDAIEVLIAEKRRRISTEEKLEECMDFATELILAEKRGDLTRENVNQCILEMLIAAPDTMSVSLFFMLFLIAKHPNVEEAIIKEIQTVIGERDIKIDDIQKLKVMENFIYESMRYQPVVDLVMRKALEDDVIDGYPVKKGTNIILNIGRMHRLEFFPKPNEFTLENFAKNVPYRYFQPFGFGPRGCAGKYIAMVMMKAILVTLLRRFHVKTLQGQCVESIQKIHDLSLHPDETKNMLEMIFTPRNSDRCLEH
Estrogen receptor (Homo sapiens), sequence (P03372 whole entry, looked up): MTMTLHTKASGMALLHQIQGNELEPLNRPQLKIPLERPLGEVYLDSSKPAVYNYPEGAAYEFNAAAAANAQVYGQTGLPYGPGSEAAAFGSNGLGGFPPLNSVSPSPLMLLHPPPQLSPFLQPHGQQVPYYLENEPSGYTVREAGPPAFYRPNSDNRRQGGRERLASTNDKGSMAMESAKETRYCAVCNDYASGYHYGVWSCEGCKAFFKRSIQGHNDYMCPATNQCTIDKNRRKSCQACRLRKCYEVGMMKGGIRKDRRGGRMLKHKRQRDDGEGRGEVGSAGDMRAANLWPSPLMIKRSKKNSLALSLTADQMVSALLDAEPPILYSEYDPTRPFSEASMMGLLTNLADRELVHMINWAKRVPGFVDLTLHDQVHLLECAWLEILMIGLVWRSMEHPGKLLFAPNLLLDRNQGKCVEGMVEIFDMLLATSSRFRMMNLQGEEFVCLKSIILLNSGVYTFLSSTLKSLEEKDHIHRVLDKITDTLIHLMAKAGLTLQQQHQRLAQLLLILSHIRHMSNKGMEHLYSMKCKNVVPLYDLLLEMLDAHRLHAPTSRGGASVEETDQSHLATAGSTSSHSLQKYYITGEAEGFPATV
Androgen receptor (Homo sapiens), sequence (P10275 whole entry, looked up): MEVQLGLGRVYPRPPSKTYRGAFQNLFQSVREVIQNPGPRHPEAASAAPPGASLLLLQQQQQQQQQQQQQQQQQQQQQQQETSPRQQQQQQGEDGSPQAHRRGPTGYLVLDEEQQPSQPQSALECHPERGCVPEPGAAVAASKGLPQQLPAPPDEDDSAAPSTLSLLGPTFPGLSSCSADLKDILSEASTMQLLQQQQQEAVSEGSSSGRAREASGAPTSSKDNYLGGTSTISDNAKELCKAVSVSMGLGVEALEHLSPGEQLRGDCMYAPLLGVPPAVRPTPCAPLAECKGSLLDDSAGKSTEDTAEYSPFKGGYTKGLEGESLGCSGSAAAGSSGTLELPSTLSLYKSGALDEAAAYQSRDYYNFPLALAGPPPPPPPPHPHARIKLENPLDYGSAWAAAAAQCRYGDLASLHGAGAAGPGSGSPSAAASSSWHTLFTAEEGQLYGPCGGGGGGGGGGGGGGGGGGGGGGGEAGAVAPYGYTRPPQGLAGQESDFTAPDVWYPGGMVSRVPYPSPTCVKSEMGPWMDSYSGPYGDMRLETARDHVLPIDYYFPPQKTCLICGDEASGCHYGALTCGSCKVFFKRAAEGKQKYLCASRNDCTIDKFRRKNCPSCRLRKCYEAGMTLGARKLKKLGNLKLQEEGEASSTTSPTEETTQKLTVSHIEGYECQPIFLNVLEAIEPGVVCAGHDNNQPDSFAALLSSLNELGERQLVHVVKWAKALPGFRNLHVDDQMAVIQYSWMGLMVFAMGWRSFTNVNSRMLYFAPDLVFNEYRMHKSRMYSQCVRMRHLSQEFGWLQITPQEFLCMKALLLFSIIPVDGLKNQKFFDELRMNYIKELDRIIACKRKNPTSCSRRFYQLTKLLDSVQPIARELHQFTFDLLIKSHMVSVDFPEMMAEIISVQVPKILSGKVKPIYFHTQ

On to `Oc1cc(Cl)cc(Cl)c1`, for which the Potency result in test [1], in test [4], in test [5], in test [6], in [7] and in [8] was “inactive” in each case. Also, the Potency entry in test [9] is “inactive”. Further, the Potency in [2] and in [3] was 61.8 µM (active) in each case.

Consider `O=[N+]([O-])C(Br)Br`, for which the Potency entry in test [1], in test [10], in test [13], in test [14], in test [4] and in [15] was “inactive” throughout. The Potency result in test [5], in [6] and in [9] was “inactive” in each case. The outcome in [11] and in [12] was inactive.

On to `O=C(N[C@H]1N=C(c2ccccc2F)c2cccc3c2N(CC3)C1=O)c1cc2ccccc2[nH]1`, for which the Potency result in test [1], in test [2], in test [10], in test [13], in [5] and in test [9] was “inactive” throughout. Further, the Potency result with Aromatase (Homo sapiens) is “inactive”. Besides, the Potency in [3] was 29.8 µM (active).

In the case of `Cc1cccc(Cc2cnc[nH]2)c1C`, the Potency result in [1], in test [3], in [10], in [13], in test [4] and in test [15] was “inactive” in each case. Besides, the Potency entry in test [5], in test [16], in [7], in [8] and in test [9] was “inactive” in each case.

With `Cc1ccc2cc3c(ccc4ccccc43)c3c2c1CC3`, the Potency entry in [1], in test [2], in test [3], in [10], in test [13] and in [6] was “inactive” each time. Also, in test [9], the Potency entry is “inactive”. The figures for the Potency in test [7] and in test [17] were 6.18 µM [activator] (active) and 0.546 µM (active), respectively.

For `CCCCC(CC)COC(=O)OOC(C)(C)C` (centres undefined), the Potency result in test [1], in test [2], in [3], in test [10], in [13] and in test [15] was “inactive” in each case. Further, the Potency entry (in test [5]; in test [6]; in test [9]; in the test with Aromatase (Homo sapiens)) was “inactive” each time.

With `Cc1ccccc1OP(=O)(Oc1ccccc1C)Oc1ccccc1C`, the Potency entry in test [1], in test [10], in [13], in test [14], in test [7] and in test [17] was “inactive” each time. For the same compound, in test [9], the Potency result was “inactive”. Also, the Potency was 54.7 µM (active) in test [2], 54.7 µM (active) in test [4], 54.7 µM (active) in test [15] and 3.87 µM (active) in [8]. The result in test [12] was inactive.

Regarding `c1csc(-c2ccc(-c3cccs3)s2)c1`, the Potency result (in test [1]; in test [10]; in [13]; in test [9]; in the test with Aromatase (Homo sapiens)) was “inactive” in each case. Further, the Potency in test [18] was 68.6 µM (active); in [5] it was 61.1 µM (active); in test [8] it was 27.3 µM (active).

With `CN1C(=O)[C@@H](NC(=O)c2cc3ccccc3[nH]2)N=C(c2ccccc2)c2ccccc21`, the Potency entry in [1], in test [10], in test [13], in [5], in test [6] and in [9] was “inactive” each time. In addition, the Potency was 10.6 µM (active) in [18] and 18.8 µM (active) in test [3].

For `CNC(=O)O/N=C(\C)C(C)S(C)(=O)=O` (centres undefined), the Potency result in [1], in test [18], in [3], in test [10], in test [13] and in test [4] was “inactive” each time. For the same compound, the Potency result (in test [5]; in test [6]; in test [9]; in the test with Aromatase (Homo sapiens)) was “inactive” in each case.

As to `Cc1cc2c3c(c1)C(c1ccccc1)=N[C@@H](NC(=O)c1ccncc1)C(=O)N3CC2`, the Potency entry in test [1], in test [13], in test [5], in test [7], in [8] and in [17] was “inactive” in each case. The Potency entry with Aromatase (Homo sapiens) was “inactive”. Besides, the Potency was 61.1 µM (active) in [2] and 24.3 µM (active) in [15].

On to `CSSC`, for which the Potency entry in test [1], in test [18], in test [3], in [10], in test [13] and in [5] was “inactive” in each case. Also, the Potency entry in test [6] and in test [9] was “inactive” throughout.

For the compound `c1cc[n+]2c(c1)-c1cccc[n+]1CC2`, the Potency result in test [1], in test [13], in test [4], in [5], in [6] and in [7] was “inactive” each time. Further, in the test with Aromatase (Homo sapiens), the Potency result was “inactive”. The Potency in test [18] and in [2] was 3.35 µM (active) each time.

Regarding `c1ccc2nc(N3CCNCC3)ccc2c1`, the Potency entry in test [1], in test [10], in [13], in test [5], in test [16] and in test [7] was “inactive” throughout. In addition, the Potency in [18], in test [4] and in test [15] was 29.8 µM (active) each time.

On to `CCCCC/C=C\C/C=C\C/C=C\C/C=C\CCCC(=O)NCC(=O)O`, for which the viability change, negative = cytotoxic in test [1] was -8.97% [at 7.04 µM]; in [13], -2.98% [at 8.47 µM]. The activity change, negative = cytotoxicity in [18] was 16.5% [at 8.52 µM]; in test [3], 4.36% [at 8.55 µM]; in test [9], 0.607% [at 8.47 µM]. Further, the activity change, negative = cytotoxic in [4] is 12.7% [at 8.44 µM]. The activation in test [5] was 2.19% [at 8.08 µM]; in test [7], -3.03% [at 6.71 µM]; in test [8] it was 2.37% [at 8.47 µM]. Besides, the activity, negative = inhibition was -29.7% [at 6.71 µM] in [16] and 4.53% [at 8.47 µM] with Aromatase (Homo sapiens). Besides, the activity, negative = cytotoxicity in [6] was -15.9% [at 6.72 µM]. Also, the activity change, negative = inhibition in test [17] is 0.823% [at 8.47 µM].

For the compound `O=C(NC(=O)c1ccccc1Cl)Nc1ccc(OC(F)(F)F)cc1`, the Potency entry in test [1], in [18], in test [3], in [10], in test [19] and in test [13] was “inactive” each time. The Potency entry in test [14], in test [4], in test [15], in [5], in test [6] and in test [9] was “inactive” throughout. The Potency entry in the test with Aromatase (Homo sapiens) was “inactive”. Besides, the call in test [12] was inactive.

As for `COP(=S)(OC)Oc1ccc([N+](=O)[O-])c(C)c1`, the Potency entry in test [1], in test [3], in [10], in test [13], in test [4] and in test [15] was “inactive” throughout. Also, the Potency result in [5], in test [6], in test [7], in [8] and in test [9] was “inactive” each time.

`O.O.O.O=C([O-])[C@H]([O-])[C@@H]([O-])C(=O)[O-].O=C([O-])[C@H]([O-])[C@@H]([O-])C(=O)[O-].[K+].[K+].[Sb+3].[Sb+3]`: the Potency result in test [1], in test [2], in [10], in test [5], in test [6] and in test [7] was “inactive” in each case. The Potency in test [3] was 3.46 µM (active).

Turning to `CCC[CH2][Sn]([CH2]CCC)([O]C(C)=O)[O]C(C)=O`, the Potency result in test [1], in test [13], in test [5], in [6] and in [7] was “inactive” throughout. Further, the results for the Potency (in test [2]; in [3]; with Aromatase (Homo sapiens)) were 30.9 µM (active), 30.9 µM (active) and 15.5 µM (active), respectively.
